TEAD-YAP inh = TEAD-YAP interaction inhibition, primary screen, TEAD-YAP interaction inhibitor project, luminescence, HEK-TIYL cells; 640,000 tested, 1.4% active; inhibition, % at 9.12 µM; TEAD-Gal4/YAP UAS-luciferase luminescence; in the data active means inhibition above about 32%
FBW7 act = FBW7 E3 ligase activators, primary screen, biochemical, AlphaScreen, human | AID 1259310, 2017 | AlphaScreen FBW7–phospho-cyclin E peptide binding, activator screen | 650,000 tested, 0.13% active | normalized activity (activation), % at 26.1 µM; in the data active means normalized activity above about 1.9%;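 further: purified mutant Fbw7 with reduced substrate affinity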
Target sequence (Q969H0 whole entry, looked up): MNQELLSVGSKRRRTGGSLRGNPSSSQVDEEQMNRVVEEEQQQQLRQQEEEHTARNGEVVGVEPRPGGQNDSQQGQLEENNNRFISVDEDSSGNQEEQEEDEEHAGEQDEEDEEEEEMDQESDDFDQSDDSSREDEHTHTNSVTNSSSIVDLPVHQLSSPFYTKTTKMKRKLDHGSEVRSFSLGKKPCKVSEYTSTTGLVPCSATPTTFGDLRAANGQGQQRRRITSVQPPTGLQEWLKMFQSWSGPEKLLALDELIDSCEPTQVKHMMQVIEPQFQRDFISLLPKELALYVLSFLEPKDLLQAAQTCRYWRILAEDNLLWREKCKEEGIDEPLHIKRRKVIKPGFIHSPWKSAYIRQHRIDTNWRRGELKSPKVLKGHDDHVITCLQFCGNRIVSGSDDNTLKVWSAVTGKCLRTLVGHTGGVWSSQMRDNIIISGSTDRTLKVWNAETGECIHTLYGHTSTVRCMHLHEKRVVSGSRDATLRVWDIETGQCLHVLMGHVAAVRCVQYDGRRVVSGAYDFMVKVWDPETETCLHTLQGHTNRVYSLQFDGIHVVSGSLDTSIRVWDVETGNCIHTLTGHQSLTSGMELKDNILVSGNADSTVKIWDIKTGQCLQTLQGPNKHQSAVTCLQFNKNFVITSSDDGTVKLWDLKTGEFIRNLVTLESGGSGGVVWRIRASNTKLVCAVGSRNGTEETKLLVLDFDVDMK
GPR151 activ = activators of human GPR151, primary screen, cell-based, PathHunter beta-arrestin, luminescence; AID 1508602, 2020; PathHunter beta-arrestin GPR151 cells; activation, % at 11.2 µM; G-protein coupled receptor 151 (Homo sapiens), Q8TDV0; 650,000 tested, 1% active; in the data active means activation above about 4.9%
MITF inh = MITF inhibitors, primary screen, biochemical, AlphaScreen, human. Microphthalmia-associated transcription factor (Homo sapiens), O75030. AlphaScreen MITF homodimerization, bead proximity signal. inhibition, % at 2.6 µM. 650,000 tested, 0.91% active. AID 1259374, 2018; in the data active means inhibition above about 50%
GPR151 conf act = GPR151 activators, triplicate retest, confirmation, cell-based, PathHunter beta-arrestin, luminescence; shares compounds with GPR151 activ; activation, % at 11.2 µM; 6,700 tested, under 10 active; GPR151 PathHunter beta-arrestin cells, 90 min; % of EA-reagent control over plate median;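 active means mean percent activation across replicates above the confirmation screen cutoff of 4.91%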
GPR119 counter = GPR119 activators in beta-arrestin cells, counter-screen for GPR151 activator project, cell-based, PathHunter beta-arrestin, luminescence, triplicate. activation, % at 11.2 µM. 6,700 tested, 0.3% active. shares compounds with GPR151 activ. 90 min; 0 = compound-well median, 100 = enzyme-acceptor control;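 active means mean percent activation in the counterscreen above 29.09%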;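 further: counterscreen on off-target GPR119 to flag nonselective hits from the GPR151 activator screen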
Hits are given with their value; - = inactive; . = no result shown. An excerpt weighted towards active compounds, which were near 3.5% of everything screened.

SMILES | TEAD-YAP inh | FBW7 act | GPR151 activ | MITF inh | GPR151 conf act | GPR119 counter
COc1ccc(Br)cc1CN1CCCCC1 | - | - | - | - | . | .
C=CCn1c(C)cc(C2=NNC(=Nc3ccccc3)SC2)c1C | - | - | - | - | . | .
COc1cc([N+](=O)[O-])c(N2CCOCC2)c([N+](=O)[O-])c1OC | - | - | 5.4 | - | - | -
O=C(CCCn1c(=O)c2cccn2c2cccnc21)NC1CCN(Cc2ccccc2)CC1 | - | - | 5.8 | - | - | -
Cc1ccc(CN2C(=O)CSc3ccc(NC(=O)Nc4nc(C)cc(C)n4)cc32)cc1 | - | - | 7.4 | - | - | -
CC(=O)Nc1cc(C(=O)c2ccccc2)ccc1N1CCOCC1 | - | - | 6.1 | - | - | -
CN(C)c1ccc(NC(=O)CCn2c(=O)oc3ccccc32)cc1 | - | - | - | - | . | .
CCN1C(=O)Cc2cc(NC(=O)c3ccc(C(C)(C)C)cc3)ccc21 | - | - | 5.2 | - | - | -
c1ccc(CNc2ncnc3sccc23)cc1 | - | - | - | - | . | .
COCCNCCCCOc1c(C)cccc1C(C)(C)C | - | - | - | - | . | .
O=S(=O)(c1ccc(Cl)s1)N1CCCCCC1 | - | - | - | - | . | .
O=C1CCC(CCC(=O)N2CCC(Oc3cccnc3)CC2)(Cc2ccc(Cl)cc2)N1 (stereo not given) | - | - | - | - | . | .
CCCCn1c(=O)c2c(nc3n(-c4ccc(C(=O)OCC)cc4)c(C)cn23)n(C)c1=O | - | - | 5.6 | - | - | -
COc1cccc(C(=O)Nc2nc3ccc(-c4cn[nH]c4)cc3s2)c1 | - | - | - | - | . | .
COc1ccc(OCC(=O)Nc2ccccc2CO)cc1 | - | - | 9.2 | - | - | -
O=C(Oc1ccccc1[N+](=O)[O-])c1ccc(F)cc1 | - | - | 5.9 | - | - | -
Cc1ccc(S(=O)(=O)n2ccn(C(=O)c3ccccc3Br)c2=O)cc1 | - | - | 4.9 | - | - | -
CCN(CC)CCNc1c2c(nc3nnnn13)CCCC2 | - | - | - | - | . | .
COc1ccc(CCNC(=O)c2sc3nc(C)nc(N4CCCCC4)c3c2C)cc1OC | - | - | 25 | - | - | -
Cc1cc(I)ccc1NC(=O)Cc1ccccc1 | - | - | 6.1 | - | - | -
Cc1cc(C)c(S(=O)(=O)N2CCCOC2CNC(=O)C(=O)NCCN(C)C)c(C)c1 (stereo not given) | - | - | - | - | . | .
O=C(O)CCCCn1c(SCC(=O)Nc2nccs2)nc2ccsc2c1=O | - | - | - | - | . | .
Cc1cc(C(=O)Nc2cnccn2)cs1 | - | - | - | - | . | .
C=CCn1c(SCC(=O)c2ccccc2F)nc2sc3c(c2c1=O)CCCC3 | - | - | - | - | . | .
COc1ccc(S(=O)(=O)N2CCC(N3CCCCC3)CC2)cc1OC | - | - | 6.3 | - | - | -
SMILES | TEAD-YAP inh | FBW7 act | GPR151 activ | MITF inh | GPR151 conf act | GPR119 counter
Cc1c(C(=O)Nc2ccc3c(c2)OCO3)sc2ncn(CC(=O)N3CC(C)CC(C)C3)c(=O)c12 (stereo not given) | - | - | 5.0 | - | - | -
Cc1cnc(C)c(NC2CCCCNC2=O)n1 (stereo not given) | - | - | 8.0 | - | - | -
CCC(=O)N1CCC(c2nc3ccccc3[nH]2)CC1 | - | - | - | - | . | .
O=C(O)C(Oc1ccccc1-n1cccc1)c1ccccc1 (stereo not given) | - | - | 6.4 | - | - | -
CCCCOc1ccc(C(=O)Nc2c(C(N)=O)oc3ccccc23)cc1 | - | - | - | - | . | .
O=C1OC(c2cccc(Cl)c2)=N/C1=C\c1cccc(Cl)c1 | - | - | - | - | . | .
COC(=O)c1ccc2c(=O)n(Cc3ccc(C(=O)NC4CCCC4)cc3)c(=S)[nH]c2c1 | - | - | - | - | . | .
COc1ccc(C(=O)NCCOc2ccccc2OC)cc1OC | - | - | - | - | . | .
Cc1cccc(-c2nc(C)cc(NCCc3ccccn3)n2)c1 | - | - | 5.8 | - | - | -
COc1cc(/C=N/NC(=O)Cn2nnc(-c3ccccc3)n2)cc2sc(=O)oc12 | - | - | 8.0 | - | - | -
CC(=O)NCCNC(=O)c1ccc(Br)s1 | - | - | 6.0 | - | - | -
COc1ccccc1C(=O)NC1(C(F)(F)F)NC(=O)N(c2ccc(C)c(C)c2)C1=O (stereo not given) | - | - | 7.3 | - | - | -
Cc1ccc2c(Cl)c(-c3nnc(-c4ccc(C(C)(C)C)cc4)o3)sc2c1 | - | - | - | - | . | .
O=C(CCCN1C(=O)c2cccc3cccc(c23)C1=O)NO | - | - | - | - | . | .
Cc1ccc(/C(O)=C2/C(=O)C(=O)N(CCCN(C)C)C2c2cccnc2)cc1 (stereo not given) | - | - | - | - | . | .
COC(=O)COc1ccc(CNC2CCCCCCC2)cc1 | - | - | 5.4 | - | - | -
COCCN(CCOC)S(=O)(=O)c1ccc(C(=O)Nc2nc(-c3ccncc3)cs2)cc1 | - | - | 8.8 | - | - | -
COc1ccc(O)c(C2NC(C)(C(=O)O)C3C(=O)N(c4ccccc4OC)C(=O)C23)c1 (stereo not given) | - | - | 5.1 | - | - | -
Cc1nccn1C(=O)c1nn(C)c2c1COc1ccccc1-2 | - | - | - | - | . | .
COc1ccc(-c2noc(-c3c(F)cccc3F)n2)cc1OC | - | - | - | - | . | .
Nc1nn(S(=O)(=O)c2ccc([N+](=O)[O-])cc2)cc1-c1ccc(Br)cc1 | - | - | - | - | . | .
COc1cccc(-c2noc(C3CCCN(C(=O)Nc4ccc(C(F)(F)F)cc4)C3)n2)c1 (stereo not given) | - | - | - | - | . | .
COc1ccc(-c2nc(Nc3ccc(N4CCOCC4)cc3)c3ncn(Cc4ccc(C(F)(F)F)cc4)c3n2)cc1 | - | - | 12 | - | - | -
Clc1cccc(N2CCN(c3ncnc4c3nc3n4CCCCC3)CC2)c1 | 41 | - | 12 | - | - | -
CC(C)N(CCNc1nc(Nc2ccccn2)nc2c1ncn2-c1ccsc1)C(C)C | - | - | - | - | . | .
COc1ccccc1CN1C[C@@H]2C[C@@H](c3cccc(SC)c3)N3CCC[C@@]23C1=O | - | - | 6.5 | - | - | -
O=S(=O)(Cc1ccccc1)N1CCCC(N2CCOCC2)C1 (stereo not given) | - | - | 20 | - | - | -

Source: PubChem BioAssay
